Assay results: article PMC7862700, “An all-to-all approach to the identification of sequence-specific readers for epigenetic DNA modifications on cytosine”

Experiments:
Experiment in all cases: DAPPL (digital affinity profiling via proximity ligation, sequencing); 10 mM Tris-HCl pH 7.5, 50 mM NaCl, 1 mM DTT, 4% glycerol, room temperature, 30 min; GST-TFs on glutathione beads, 16-mer random dsDNA library, 0.1% formaldehyde crosslink after washing; high values mean tight binding
Settings in all cases: protein: recombinant; tags: N-terminal GST; dsDNA, one strand shown
[1] = biological target: T1, FLI1 (Homo sapiens, UniProt Q01543 1-452)
T1 sequence: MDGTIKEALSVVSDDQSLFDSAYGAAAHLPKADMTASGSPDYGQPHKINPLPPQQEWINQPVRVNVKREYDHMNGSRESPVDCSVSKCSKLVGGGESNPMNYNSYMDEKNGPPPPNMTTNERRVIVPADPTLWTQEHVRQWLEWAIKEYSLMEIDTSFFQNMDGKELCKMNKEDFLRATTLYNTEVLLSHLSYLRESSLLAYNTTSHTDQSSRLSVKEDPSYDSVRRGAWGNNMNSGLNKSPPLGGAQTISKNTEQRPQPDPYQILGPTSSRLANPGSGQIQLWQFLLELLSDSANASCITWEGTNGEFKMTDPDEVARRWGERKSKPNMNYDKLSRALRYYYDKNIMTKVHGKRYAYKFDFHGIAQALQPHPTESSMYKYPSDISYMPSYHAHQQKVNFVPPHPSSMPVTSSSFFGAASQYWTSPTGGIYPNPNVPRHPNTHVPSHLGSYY
Procedure, shortened: (§1)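 Binding signal is given per hexamer as its read frequency for a factor divided by its frequency in the tag-only sample. GST-fused human transcription factors were expressed in yeast, captured on glutathione beads, barcoded with DNA and pooled with that sample, then incubated with 200 nmole of a 16-mer random double-stranded DNA library in Tris/NaCl/DTT/glycerol buffer for 30 min at room temperature. The pools were then washed, crosslinked, proximity-ligated, amplified by PCR and sequenced on an Illumina NextSeq500.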

[2] = biological target: T2, ELK1 (Homo sapiens, UniProt P19419 1-428)
T2 sequence: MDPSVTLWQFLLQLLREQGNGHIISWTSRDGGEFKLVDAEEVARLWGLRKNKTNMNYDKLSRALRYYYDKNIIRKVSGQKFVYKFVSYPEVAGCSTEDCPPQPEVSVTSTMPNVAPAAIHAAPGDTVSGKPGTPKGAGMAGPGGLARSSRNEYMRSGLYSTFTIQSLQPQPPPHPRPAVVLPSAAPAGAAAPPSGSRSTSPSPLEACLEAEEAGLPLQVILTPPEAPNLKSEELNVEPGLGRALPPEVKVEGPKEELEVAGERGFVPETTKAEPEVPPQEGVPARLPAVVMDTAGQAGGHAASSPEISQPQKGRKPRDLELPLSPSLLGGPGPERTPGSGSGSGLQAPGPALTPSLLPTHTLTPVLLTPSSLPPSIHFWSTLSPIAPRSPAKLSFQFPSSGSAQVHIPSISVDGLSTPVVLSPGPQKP
Procedure, shortened: as §1

[3] = biological target: T3, GABPA (Homo sapiens, UniProt Q06546 1-454)
T3 sequence: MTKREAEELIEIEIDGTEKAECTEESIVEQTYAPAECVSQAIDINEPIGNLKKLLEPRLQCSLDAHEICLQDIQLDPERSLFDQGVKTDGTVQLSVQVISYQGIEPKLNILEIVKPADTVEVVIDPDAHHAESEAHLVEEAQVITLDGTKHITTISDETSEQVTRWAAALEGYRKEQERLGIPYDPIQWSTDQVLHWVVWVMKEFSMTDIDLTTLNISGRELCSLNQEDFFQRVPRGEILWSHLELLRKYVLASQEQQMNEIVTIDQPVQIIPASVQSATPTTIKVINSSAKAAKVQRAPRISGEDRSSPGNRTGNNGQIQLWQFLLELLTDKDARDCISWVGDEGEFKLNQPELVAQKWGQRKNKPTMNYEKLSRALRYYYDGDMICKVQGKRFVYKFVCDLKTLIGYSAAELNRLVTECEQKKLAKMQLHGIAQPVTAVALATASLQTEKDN
Procedure, shortened: as §1

[4] = biological target: T4, ERG (Homo sapiens, UniProt P11308 1-479)
T4 sequence: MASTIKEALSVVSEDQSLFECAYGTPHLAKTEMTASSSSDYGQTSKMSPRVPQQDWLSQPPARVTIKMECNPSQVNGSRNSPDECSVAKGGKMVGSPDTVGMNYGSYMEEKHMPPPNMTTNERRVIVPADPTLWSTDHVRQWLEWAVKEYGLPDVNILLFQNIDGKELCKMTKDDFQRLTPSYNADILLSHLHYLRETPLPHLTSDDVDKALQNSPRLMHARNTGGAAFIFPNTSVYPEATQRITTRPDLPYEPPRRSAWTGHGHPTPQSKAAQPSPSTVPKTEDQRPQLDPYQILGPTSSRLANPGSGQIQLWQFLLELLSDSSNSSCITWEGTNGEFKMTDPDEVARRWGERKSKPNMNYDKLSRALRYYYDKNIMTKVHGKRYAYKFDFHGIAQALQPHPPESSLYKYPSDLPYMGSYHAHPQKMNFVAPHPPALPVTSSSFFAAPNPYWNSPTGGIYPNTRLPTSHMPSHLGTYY
Procedure, shortened: as §1

[5] = biological target: ELF1 (Homo sapiens, UniProt P32519 1-619)
Procedure, shortened: as §1

[6] = biological target: T5, EHF (Homo sapiens, UniProt Q9NZC4 1-300)
T5 sequence: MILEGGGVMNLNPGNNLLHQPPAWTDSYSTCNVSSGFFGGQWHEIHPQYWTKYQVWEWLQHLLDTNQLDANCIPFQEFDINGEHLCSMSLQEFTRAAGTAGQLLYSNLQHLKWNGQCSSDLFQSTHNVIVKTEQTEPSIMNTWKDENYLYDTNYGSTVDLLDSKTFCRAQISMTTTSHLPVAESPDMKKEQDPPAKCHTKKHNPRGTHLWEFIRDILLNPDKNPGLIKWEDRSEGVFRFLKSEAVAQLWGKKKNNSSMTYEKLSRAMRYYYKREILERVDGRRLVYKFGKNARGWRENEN
Procedure, shortened: as §1

[7] = biological target: SPI1 (Homo sapiens, UniProt P17947 1-270)
Procedure, shortened: as §1

[8] = biological target: SPIB (Homo sapiens, UniProt Q01892 1-262)
Procedure, shortened: as §1

[9] = biological target: T6, ELK3 (Homo sapiens, UniProt P41970 1-407)
T6 sequence: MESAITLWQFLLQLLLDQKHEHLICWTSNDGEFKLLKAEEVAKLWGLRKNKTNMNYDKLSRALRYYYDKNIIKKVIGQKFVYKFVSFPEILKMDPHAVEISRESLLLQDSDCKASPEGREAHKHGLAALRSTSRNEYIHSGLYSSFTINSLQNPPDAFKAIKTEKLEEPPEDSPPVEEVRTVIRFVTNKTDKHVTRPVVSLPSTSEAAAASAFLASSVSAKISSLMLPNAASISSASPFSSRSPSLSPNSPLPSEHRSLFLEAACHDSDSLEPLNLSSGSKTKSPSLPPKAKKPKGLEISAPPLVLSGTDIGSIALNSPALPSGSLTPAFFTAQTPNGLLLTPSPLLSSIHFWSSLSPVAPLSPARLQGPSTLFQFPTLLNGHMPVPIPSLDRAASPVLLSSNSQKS
Procedure, shortened: as §1

[10] = biological target: T7, FEV (Homo sapiens, UniProt Q99581 1-238)
T7 sequence: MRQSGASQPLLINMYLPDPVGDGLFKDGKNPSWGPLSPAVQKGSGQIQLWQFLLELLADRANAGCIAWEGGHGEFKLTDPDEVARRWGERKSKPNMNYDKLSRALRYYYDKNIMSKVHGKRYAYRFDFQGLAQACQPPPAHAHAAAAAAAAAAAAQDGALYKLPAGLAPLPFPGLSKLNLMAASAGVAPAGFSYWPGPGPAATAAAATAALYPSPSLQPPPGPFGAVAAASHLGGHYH
Procedure, shortened: as §1

[11] = biological target: ETV5 (Homo sapiens, UniProt P41161 1-510)
Procedure, shortened: as §1

[12] = biological target: T8, SPIC (Homo sapiens, UniProt Q8N5J4 1-248)
T8 sequence: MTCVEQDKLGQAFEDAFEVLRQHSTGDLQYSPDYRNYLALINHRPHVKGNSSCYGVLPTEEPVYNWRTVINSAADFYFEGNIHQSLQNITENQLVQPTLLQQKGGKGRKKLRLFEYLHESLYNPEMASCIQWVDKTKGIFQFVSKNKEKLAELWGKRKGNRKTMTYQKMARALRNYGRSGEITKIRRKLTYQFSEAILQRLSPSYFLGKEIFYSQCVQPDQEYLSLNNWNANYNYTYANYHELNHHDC
Procedure, shortened: as §1

[13] = biological target: ELF4 (Homo sapiens, UniProt Q99607 1-663)
Procedure, shortened: as §1

[14] = biological target: T9, ELK4 (Homo sapiens, UniProt P28324-2 1-405)
T9 sequence: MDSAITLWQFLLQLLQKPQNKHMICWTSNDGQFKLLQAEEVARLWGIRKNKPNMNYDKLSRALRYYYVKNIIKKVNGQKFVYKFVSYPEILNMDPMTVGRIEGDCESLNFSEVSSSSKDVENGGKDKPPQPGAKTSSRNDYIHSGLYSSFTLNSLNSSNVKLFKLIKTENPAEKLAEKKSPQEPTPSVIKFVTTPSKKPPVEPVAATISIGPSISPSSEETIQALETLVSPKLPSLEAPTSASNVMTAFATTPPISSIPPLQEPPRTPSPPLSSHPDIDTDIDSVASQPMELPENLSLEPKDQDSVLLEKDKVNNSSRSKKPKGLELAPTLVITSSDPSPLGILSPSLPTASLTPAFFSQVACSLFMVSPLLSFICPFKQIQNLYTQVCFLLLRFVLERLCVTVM
Procedure, shortened: as §1

[15] = biological target: T10, ETV2 (Homo sapiens, UniProt O00321 1-342)
T10 sequence: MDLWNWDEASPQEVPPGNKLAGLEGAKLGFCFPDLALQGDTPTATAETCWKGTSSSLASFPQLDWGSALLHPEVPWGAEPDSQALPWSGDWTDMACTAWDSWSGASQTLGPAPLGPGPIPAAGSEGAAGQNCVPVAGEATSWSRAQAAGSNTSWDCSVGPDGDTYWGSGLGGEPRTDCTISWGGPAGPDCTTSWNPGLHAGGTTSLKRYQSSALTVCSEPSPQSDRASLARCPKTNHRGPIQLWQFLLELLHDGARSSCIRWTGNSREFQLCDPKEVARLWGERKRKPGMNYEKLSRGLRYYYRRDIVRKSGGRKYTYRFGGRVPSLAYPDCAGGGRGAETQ
Procedure, shortened: as §1

[16] = biological target: T11, ELF3 (Homo sapiens, UniProt P78545 1-371)
T11 sequence: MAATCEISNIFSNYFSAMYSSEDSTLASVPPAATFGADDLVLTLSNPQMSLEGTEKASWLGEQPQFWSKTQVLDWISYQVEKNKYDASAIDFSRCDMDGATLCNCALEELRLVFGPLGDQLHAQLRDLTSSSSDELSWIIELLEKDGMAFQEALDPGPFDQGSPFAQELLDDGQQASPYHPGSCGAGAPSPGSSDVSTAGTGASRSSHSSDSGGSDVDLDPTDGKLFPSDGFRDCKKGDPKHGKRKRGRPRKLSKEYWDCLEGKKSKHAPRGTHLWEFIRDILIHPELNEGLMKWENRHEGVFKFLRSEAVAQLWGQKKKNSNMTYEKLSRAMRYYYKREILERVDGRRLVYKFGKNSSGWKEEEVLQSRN
Procedure, shortened: as §1

[17] = biological target: ETV1 (Homo sapiens, UniProt P50549 1-477)
Procedure, shortened: as §1

Sequence of ETV1 (P50549 whole entry): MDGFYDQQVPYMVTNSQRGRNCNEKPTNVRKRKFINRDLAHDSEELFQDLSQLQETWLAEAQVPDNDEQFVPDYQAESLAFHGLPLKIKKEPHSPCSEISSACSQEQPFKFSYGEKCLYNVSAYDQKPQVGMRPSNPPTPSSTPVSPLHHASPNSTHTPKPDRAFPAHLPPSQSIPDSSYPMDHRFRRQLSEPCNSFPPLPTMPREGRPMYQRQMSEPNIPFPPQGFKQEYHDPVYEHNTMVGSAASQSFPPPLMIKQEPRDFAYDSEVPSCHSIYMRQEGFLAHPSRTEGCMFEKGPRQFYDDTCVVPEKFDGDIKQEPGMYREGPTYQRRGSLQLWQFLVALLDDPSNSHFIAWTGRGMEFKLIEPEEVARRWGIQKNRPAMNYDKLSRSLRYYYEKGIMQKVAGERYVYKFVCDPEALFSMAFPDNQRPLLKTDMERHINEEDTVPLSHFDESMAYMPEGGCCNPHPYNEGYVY
Sequence of ELF4 (Q99607 whole entry): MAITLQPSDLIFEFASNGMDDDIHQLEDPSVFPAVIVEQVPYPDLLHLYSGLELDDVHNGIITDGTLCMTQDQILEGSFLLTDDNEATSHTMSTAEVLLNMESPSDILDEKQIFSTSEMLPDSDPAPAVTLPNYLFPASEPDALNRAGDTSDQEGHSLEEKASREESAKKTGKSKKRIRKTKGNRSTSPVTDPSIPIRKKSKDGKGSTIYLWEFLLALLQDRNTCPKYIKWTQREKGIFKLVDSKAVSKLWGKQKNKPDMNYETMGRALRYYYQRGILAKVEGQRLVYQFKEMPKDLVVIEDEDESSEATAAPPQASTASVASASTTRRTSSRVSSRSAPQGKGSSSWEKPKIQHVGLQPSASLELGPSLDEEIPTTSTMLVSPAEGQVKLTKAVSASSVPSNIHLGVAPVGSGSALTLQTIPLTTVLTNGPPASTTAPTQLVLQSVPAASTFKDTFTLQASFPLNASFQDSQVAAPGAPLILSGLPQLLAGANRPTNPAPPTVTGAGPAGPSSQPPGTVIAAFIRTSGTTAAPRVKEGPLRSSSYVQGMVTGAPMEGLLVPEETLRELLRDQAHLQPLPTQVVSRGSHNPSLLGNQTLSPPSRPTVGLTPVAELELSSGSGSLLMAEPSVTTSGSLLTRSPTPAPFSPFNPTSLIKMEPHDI
Sequence of ETV5 (P41161 whole entry): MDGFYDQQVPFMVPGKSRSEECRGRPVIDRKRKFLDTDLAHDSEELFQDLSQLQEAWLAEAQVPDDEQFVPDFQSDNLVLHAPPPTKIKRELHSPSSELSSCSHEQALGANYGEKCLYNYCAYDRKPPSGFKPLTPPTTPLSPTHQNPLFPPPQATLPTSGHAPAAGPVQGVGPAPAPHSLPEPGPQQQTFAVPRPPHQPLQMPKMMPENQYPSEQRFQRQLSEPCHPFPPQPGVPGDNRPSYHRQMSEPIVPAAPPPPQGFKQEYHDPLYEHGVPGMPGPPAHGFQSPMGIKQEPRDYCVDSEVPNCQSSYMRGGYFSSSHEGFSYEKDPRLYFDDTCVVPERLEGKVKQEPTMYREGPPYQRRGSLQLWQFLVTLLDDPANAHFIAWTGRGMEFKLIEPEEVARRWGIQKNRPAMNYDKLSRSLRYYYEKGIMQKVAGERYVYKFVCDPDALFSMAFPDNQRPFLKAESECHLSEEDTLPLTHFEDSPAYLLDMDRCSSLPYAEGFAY
Sequence of ELF1 (P32519 whole entry): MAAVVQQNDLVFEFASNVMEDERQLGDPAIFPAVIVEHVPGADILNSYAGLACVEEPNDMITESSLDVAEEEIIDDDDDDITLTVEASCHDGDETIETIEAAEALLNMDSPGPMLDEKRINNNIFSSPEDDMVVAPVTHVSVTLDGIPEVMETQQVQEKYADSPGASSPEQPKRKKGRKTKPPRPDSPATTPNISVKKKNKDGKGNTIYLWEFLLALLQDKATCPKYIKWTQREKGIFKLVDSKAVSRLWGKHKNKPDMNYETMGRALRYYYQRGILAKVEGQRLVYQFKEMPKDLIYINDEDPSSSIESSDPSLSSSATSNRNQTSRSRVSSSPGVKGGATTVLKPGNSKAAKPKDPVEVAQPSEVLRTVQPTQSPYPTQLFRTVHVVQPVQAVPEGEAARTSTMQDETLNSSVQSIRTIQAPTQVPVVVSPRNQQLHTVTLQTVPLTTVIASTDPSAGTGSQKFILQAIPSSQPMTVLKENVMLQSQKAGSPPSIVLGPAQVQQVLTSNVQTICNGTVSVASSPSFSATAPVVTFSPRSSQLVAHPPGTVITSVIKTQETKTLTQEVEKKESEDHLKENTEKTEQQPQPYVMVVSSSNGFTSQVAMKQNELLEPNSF
Sequence of SPIB (Q01892 whole entry): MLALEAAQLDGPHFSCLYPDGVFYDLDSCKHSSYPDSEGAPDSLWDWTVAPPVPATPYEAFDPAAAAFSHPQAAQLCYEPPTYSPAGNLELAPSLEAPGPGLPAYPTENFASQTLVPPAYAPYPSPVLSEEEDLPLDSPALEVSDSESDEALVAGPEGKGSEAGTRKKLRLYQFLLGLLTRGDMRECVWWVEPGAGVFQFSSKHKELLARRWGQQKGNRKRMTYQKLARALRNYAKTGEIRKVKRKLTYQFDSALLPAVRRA

Sequence | binding signal [1] | binding signal [2] | binding signal [3] | binding signal [4] | binding signal [5] | binding signal [6] | binding signal [7] | binding signal [8] | binding signal [9] | binding signal [10] | binding signal [11] | binding signal [12] | binding signal [13] | binding signal [14] | binding signal [15] | binding signal [16] | binding signal [17]
CCGGTA | 1.48 fold enrichment (6-mer frequency, TF over GST control) | 1.51 fold enrichment (6-mer frequency, TF over GST control) | 1.46 fold enrichment (6-mer frequency, TF over GST control) | 1.7 fold enrichment (6-mer frequency, TF over GST control) | 1.5 fold enrichment (6-mer frequency, TF over GST control) | 1.62 fold enrichment (6-mer frequency, TF over GST control) | 1.45 fold enrichment (6-mer frequency, TF over GST control) | 1.59 fold enrichment (6-mer frequency, TF over GST control) | 1.41 fold enrichment (6-mer frequency, TF over GST control) | 1.81 fold enrichment (6-mer frequency, TF over GST control) | 1.59 fold enrichment (6-mer frequency, TF over GST control) | 1.69 fold enrichment (6-mer frequency, TF over GST control) | 1.45 fold enrichment (6-mer frequency, TF over GST control) | 1.41 fold enrichment (6-mer frequency, TF over GST control) | 1.52 fold enrichment (6-mer frequency, TF over GST control) | 1.6 fold enrichment (6-mer frequency, TF over GST control) | 1.59 fold enrichment (6-mer frequency, TF over GST control)
ATGCGG | 1.3 fold enrichment (6-mer frequency, TF over GST control) | 1.22 fold enrichment (6-mer frequency, TF over GST control) | 1.2 fold enrichment (6-mer frequency, TF over GST control) | 1.22 fold enrichment (6-mer frequency, TF over GST control) | 1.2 fold enrichment (6-mer frequency, TF over GST control) | 1.31 fold enrichment (6-mer frequency, TF over GST control) | 1.56 fold enrichment (6-mer frequency, TF over GST control) | 1.32 fold enrichment (6-mer frequency, TF over GST control) | 1.23 fold enrichment (6-mer frequency, TF over GST control) | 1.13 fold enrichment (6-mer frequency, TF over GST control) | 1.29 fold enrichment (6-mer frequency, TF over GST control) | 1.49 fold enrichment (6-mer frequency, TF over GST control) | 1.23 fold enrichment (6-mer frequency, TF over GST control) | 1.15 fold enrichment (6-mer frequency, TF over GST control) | 1.27 fold enrichment (6-mer frequency, TF over GST control) | 1.63 fold enrichment (6-mer frequency, TF over GST control) | 1.24 fold enrichment (6-mer frequency, TF over GST control)
